Screens (PubChem)
TcdB GH inh: inhibitors of Clostridioides difficile toxin B glycohydrolase. P18177. TcdB glycohydrolase enzymatic assay, plate reader. inhibition, % at 9.99 µM. 350,000 tested, 0.24% active. AID 652162; in the data active = inhibition above about 10%
Target sequence (P18177 whole entry, looked up): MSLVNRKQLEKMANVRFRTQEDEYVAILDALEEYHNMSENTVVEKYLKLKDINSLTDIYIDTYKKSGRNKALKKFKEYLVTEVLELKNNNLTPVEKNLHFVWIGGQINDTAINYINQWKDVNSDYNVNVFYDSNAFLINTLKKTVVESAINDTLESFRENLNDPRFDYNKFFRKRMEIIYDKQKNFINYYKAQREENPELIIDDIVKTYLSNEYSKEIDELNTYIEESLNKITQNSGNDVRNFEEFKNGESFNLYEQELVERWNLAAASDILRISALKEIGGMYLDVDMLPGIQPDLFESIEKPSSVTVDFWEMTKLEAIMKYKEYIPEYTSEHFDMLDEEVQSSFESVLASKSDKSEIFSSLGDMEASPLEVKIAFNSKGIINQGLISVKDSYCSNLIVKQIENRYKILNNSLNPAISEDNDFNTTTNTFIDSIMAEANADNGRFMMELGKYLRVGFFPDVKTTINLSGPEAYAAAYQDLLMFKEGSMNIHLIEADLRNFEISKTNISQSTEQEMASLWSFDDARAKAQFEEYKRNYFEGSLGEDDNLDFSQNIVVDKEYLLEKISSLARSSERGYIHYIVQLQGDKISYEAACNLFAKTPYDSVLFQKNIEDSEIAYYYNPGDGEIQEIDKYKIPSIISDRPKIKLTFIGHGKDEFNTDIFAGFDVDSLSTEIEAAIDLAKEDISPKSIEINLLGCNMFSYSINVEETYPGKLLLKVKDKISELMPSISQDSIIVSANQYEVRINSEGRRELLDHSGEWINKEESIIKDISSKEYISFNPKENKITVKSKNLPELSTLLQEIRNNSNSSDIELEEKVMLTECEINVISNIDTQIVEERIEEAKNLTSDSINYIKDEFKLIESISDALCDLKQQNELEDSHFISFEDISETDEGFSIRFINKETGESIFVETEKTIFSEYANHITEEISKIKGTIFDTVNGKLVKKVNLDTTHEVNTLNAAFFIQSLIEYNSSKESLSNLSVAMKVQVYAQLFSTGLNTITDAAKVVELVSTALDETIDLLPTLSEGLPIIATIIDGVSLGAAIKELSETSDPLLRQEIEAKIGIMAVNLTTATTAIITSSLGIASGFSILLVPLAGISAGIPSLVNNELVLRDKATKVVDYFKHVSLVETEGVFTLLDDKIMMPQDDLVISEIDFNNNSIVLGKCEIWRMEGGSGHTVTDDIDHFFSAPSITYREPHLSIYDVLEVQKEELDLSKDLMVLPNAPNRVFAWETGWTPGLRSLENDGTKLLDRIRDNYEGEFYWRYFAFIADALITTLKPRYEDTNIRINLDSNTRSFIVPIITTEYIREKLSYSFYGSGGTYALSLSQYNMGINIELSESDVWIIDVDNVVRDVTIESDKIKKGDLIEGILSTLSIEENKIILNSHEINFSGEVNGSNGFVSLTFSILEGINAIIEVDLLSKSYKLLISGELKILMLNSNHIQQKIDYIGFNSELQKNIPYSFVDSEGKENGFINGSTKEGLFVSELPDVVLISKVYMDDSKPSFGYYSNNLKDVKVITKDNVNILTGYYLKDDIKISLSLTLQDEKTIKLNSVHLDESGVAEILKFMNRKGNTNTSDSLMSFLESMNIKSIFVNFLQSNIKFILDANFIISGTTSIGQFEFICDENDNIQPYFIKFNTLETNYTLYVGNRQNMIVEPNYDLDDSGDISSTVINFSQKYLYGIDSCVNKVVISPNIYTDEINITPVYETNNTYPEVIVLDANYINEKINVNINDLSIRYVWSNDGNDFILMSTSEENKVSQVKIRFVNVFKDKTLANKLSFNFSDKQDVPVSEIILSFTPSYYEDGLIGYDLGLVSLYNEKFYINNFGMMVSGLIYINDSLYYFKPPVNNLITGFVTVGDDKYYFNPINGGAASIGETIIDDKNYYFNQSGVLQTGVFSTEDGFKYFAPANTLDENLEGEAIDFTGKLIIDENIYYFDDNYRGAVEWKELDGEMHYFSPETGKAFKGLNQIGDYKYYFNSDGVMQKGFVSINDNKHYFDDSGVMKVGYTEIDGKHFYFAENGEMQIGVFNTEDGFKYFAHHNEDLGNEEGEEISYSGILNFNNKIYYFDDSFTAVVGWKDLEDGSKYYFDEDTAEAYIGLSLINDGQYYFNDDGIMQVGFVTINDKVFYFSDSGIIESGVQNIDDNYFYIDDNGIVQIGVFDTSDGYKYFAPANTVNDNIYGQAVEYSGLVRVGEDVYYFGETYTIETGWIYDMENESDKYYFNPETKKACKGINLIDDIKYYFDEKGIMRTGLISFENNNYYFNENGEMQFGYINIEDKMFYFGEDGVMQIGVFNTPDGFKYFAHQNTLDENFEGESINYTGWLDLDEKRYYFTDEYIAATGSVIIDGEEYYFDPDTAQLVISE
BioA inh: BioA (M. tuberculosis) enzyme inhibition; purified M. tuberculosis BioA enzyme, plate reader; inhibition, % at 9.99 µM; 360,000 tested, 0.096% active; AID 602481; in the data active = inhibition above about 40%
FadD28 FP inh: M. tuberculosis FadD28 bisubstrate binding inhibition; FadD28 bisubstrate probe binding, fluorescence polarization; AID 588549; 360,000 tested, 0.22% active; inhibition, % at 12.5 µM; in the data active = inhibition above about 8.5%, passing the limit was not always enough
PfHsp40 yeast: restores yeast growth despite PfHsp40 toxicity. S. cerevisiae expressing PfHsp40, growth rescue, ATP luminescence. growth rescue, % at 12.5 µM. 340,000 tested, 0.68% active; in the data active = growth rescue above about 28%, passing the limit was not always enough;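 note: yeast W303a lacking pdr1 and pdr3 grown in galactose medium; growth measured after three days at 30 °C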
PrP UTR inh: inhibition of PrP 5' UTR reporter expression | inhibition, % (test concentration not listed) | cell-based PrP 5' UTR mRNA reporter, plate reader | AID 488862 | 340,000 tested, 0.35% active; in the data active = inhibition above about 52%; note: 0 = median of the neutral control wells
* hit, by the source's call; . = no result shown. Shown are actives, neighbours in structure and some others; about 1.1% of the full set was active somewhere.

SMILES | TcdB GH inh | BioA inh | FadD28 FP inh | PfHsp40 yeast | PrP UTR inh
Oc1ccccc1C1SC(c2ccccc2O)SC(c2ccccc2O)S1 (centres undefined) | 0 | -1 | -3 | 32* | -29
Cc1ccccc1-c1nnc(SCC(=O)NC2CCCCC2)o1 | . | . | -2 | 1 | -1
CC(C)CN(C(=O)c1cccc(S(=O)(=O)N2CCN(Cc3ccccc3)CC2)c1)C1CCS(=O)(=O)C1 (centres undefined) | 1 | -1 | -1 | 347* | -3
CC1C(OC(=O)CCC(=O)NC(C)(C)CO)O[C@H]2OC3(C)CC[C@H]4[C@H](C)CCC1C24OO3 (some centres undefined) | 1 | -1 | 0 | 122* | -30
CS(=O)(=O)N1[C@H](CO)[C@@H](c2ccccc2)[C@@H]1C#N | 0 | 0 | . | . | .
CCCOc1ccc(-c2nc(=S)[nH][nH]2)cc1 | . | 0 | -3 | 0 | -24
Cc1ccc(N2C(=O)c3ccccc3[C@](C)(C(=O)O)[C@@H]2c2ccc(CO)cc2)nc1 | -3 | 1 | . | . | .
Nc1ccc(Sc2ccc(N)cc2)cc1 | 13* | 0 | 3 | 0 | -25
COc1ccc(-c2oc(NC(=O)CSc3nncn3C)c(C#N)c2-c2ccc(OC)cc2)cc1 | . | 0 | 1 | 44* | -15
Cc1ccc(C(=O)NN2C(=O)/C(=C/c3cccn3C)SC2=S)cc1 | 1 | -3 | 13* | 3 | -16
Cc1ccc(NNC(=O)c2ccno2)cc1C | 88* | . | 0 | -1 | -12
Cc1nc2ccc(C(C(F)(F)F)(C(F)(F)F)C(F)(F)F)cc2[nH]1 | . | 1 | -2 | 241* | -58
CCCOc1ccc(OCCSc2nnc(N)s2)cc1 | . | 0 | -3 | -1 | -9
C[C@@H]1CN([C@H](C)CO)C(=O)c2cccc(NS(=O)(=O)c3cccs3)c2O[C@H]1CN(C)S(=O)(=O)c1ccc(Cl)cc1 | 0 | -2 | . | . | .
C[C@@H]1CC[C@@]23COC(=O)C2=CCC[C@@H]3[C@@]1(C)CC/C(=C/CO)CO | -1 | 2 | -1 | 0 | -27
S=C(NCCCn1ccnc1)Nc1cccc(Cl)c1 | . | 2 | -2 | 35* | -13
C[C@H](CO)N1C[C@H](C)[C@@H](CN(C)S(=O)(=O)c2cccs2)Oc2ccc(NC(=O)Nc3ccccc3)cc2CC1=O | -2 | -2 | . | . | .
CCN1C(=O)C(CC(=O)Nc2ccccc2Cl)N(NC(=O)c2cccc(F)c2)C1=S (centres undefined) | 1 | 0 | 2 | 122* | -11
O=C(C[C@@H]1CC[C@@H](NC(=O)CC2CC2)[C@H](CO)O1)NCc1ccccc1 | 0 | . | . | . | .
O=c1[nH]nc(-c2cc(-c3ccccc3)nc3ccccc23)o1 | 16* | 1 | -5 | . | .
O=C(Cc1cccnc1)N1CC2(C1)[C@H](c1ccccc1)[C@H](CO)N2C(=O)C1CCCC1 | 0 | . | . | . | .
C[C@@H]1CN([C@@H](C)CO)S(=O)(=O)c2ccc(C3=CCCCC3)cc2O[C@H]1CN(C)S(C)(=O)=O | -1 | . | . | . | .
Cc1noc(C)c1NC(=O)N[C@@H]1CC[C@H](CC(=O)Nc2ccc(-c3ccccc3)cc2)O[C@@H]1CO | -4 | 1 | . | . | .
CCOc1ccc(S(=O)(=O)NCc2ccccc2Cl)cc1C(N)=O | 20* | . | -1 | 0 | -6
O=C(N/N=C/c1cccc(OC(=O)c2ccccc2Cl)c1)c1cccnc1 | 0 | 50* | -22 | 0 | 3
SMILES | TcdB GH inh | BioA inh | FadD28 FP inh | PfHsp40 yeast | PrP UTR inh
CCCC1Nc2ccc(C(=O)O)cc2C2C=CCC12 (centres undefined) | . | -3 | 30* | 0 | -14
COc1ccccc1-c1ccc(SCc2ccc(C)cc2)nn1 | 3 | . | 0 | 26* | -30
NC(=O)C1CCN(c2ccc3c(c2)S(=O)(=O)c2ccccc2C3=O)CC1 | 1 | -2 | -3 | -1 | -10
N#Cc1nc(-c2ccc(Cl)cc2)oc1NCCc1ccccn1 | . | -1 | 1 | 67* | -69
CC(C)NC(=O)Nc1cccc2c1O[C@@H](CN(C)Cc1ccc(C(F)(F)F)cc1)[C@@H](C)CN([C@H](C)CO)C2=O | 1 | -1 | . | . | .
CC(C)/C=C(/C(=O)c1ccc(Cl)cc1Cl)n1cncn1 | -2 | . | -3 | 399* | -10
COc1cc(C(=O)NC2CCN(Cc3ccccc3)CC2)cc(Cl)c1OC | -1 | 0 | -2 | 1 | -14
Cc1ncoc1C(=O)N1CCCC(C(=O)c2ccc(Oc3ccccc3)cc2)C1 (centres undefined) | 1 | . | -1 | 1 | -24
COC(=O)c1ccc(-n2c(C)cc(C(=O)CSc3ccc(NC(C)=O)cc3)c2C)cc1 | . | . | -4 | 1 | -5
